Potency and affinity values are given separately.
Assays:
Klebsiella pneumoniae = conditions: Concentration 32 ug.mL-1; ASSAY_TEST Inhibition of Bacterial Growth; detection method Absorption (OD600); MEDIA CAMHB; plate type 384well; NBS; CORNING #3640; time 18 hr
Candida albicans = conditions: 32 ug/mL
Cryptococcus neoformans = conditions: Concentration 32 ug.mL-1; ASSAY_TEST Inhibition of Fungal Growth; detection method Resazurin; Absorption (OD600-OD570); plate type 384well; NBS; CORNING #3640

Row | SMILES | Inhibition (Klebsiella pneumoniae) [%] | Inhibition (Candida albicans) [%] | Inhibition (Cryptococcus neoformans) [%]
1 | CCN(CC)CC.C[C@@H](CC1O[C@H]([C@H](O)CO)[C@@H](O)[C@H](O)[C@@H]1O)OP(=O)(O)OC[C@H]1O[C@@H](n2cnc3c(N)ncnc32)[C@H](O)[C@@H]1O (stereo not given in full) | 9.8 | -0.9 | -12.32
2 | CCN(CC)CC.C[C@H](CC1O[C@H]([C@@H](O)CO)[C@@H](O)[C@H](O)[C@@H]1O)OP(=O)(O)O (stereo not given in full) | 38.35 | 1.33 | -5.02
3 | N.O=C(O)C1(O)C[C@@H](O)[C@H](O)[C@@H]([C@@H](O)CO)O1 (stereo not given in full) | 28.17 | 3.34 | -12.91
4 | OC[C@@H](O)[C@H]1OC(O)C[C@@H](O)[C@@H]1O (stereo not given in full) | 30.82 | 4.53 | -12.95
5 | CCN(CC)CC.O=P(O)(O)OC1C[C@@H](O)[C@H](O)[C@@H]([C@H](O)CO)O1 (stereo not given in full) | 34.69 | 2.93 | -6.2
6 | CCN(CC)CC.C[C@H](CC1O[C@H]([C@H](O)CO)[C@@H](O)[C@H](O)[C@@H]1O)OP(=O)(O)OC[C@H]1O[C@@H](n2cnc3c(N)ncnc32)[C@H](O)[C@@H]1O (stereo not given in full) | 32.34 | 2.8 | -3.79
7 | CCN(CC)CC.C[C@H](CC1O[C@H]([C@@H](O)CO)[C@@H](O)[C@H](O)[C@@H]1O)OP(=O)(O)OC[C@H]1O[C@@H](n2cnc3c(N)ncnc32)[C@H](O)[C@@H]1O (stereo not given in full) | 21.04 | -0.71 | -12.97
8 | CCN(CC)CC.C[C@@H](CC1O[C@H]([C@@H](O)CO)[C@@H](O)[C@H](O)[C@@H]1O)OP(=O)(O)OC[C@H]1O[C@@H](n2cnc3c(N)ncnc32)[C@H](O)[C@@H]1O (stereo not given in full) | 27.9 | 0.32 | -9
9 | CC(=O)CC1O[C@H]([C@@H](O)CO)[C@@H](O)[C@H](O)[C@@H]1O (stereo not given in full) | 30.36 | -0.45 | -7.35
10 | CCN(CC)CC.C[C@@H](CC1O[C@H]([C@@H](O)CO)[C@@H](O)[C@H](O)[C@@H]1O)OP(=O)(O)O (stereo not given in full) | 41.76 | 0.34 | -7.83

— ChEMBL document CHEMBL4513143, “CO-ADD screening of University of Natural Resources and Life (Austria) compounds”
